Most compounds without a hit are left out; they make up all but 3.4% or so of the library.
HGIII-sPLA2 inh = Inhibits HGIII-sPLA2 liposome hydrolysis, primary screen; QFRET BODIPY PC-A2 liposome hydrolysis, fluorescence; inhibition, % at 12.2 µM; actives 0.56% (n = 370,000); AID 743126;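 active means inhibition above mean plus 3 SD of compounds lying within the high and low control bounds, cut at about 19% in these data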
KLK7 zymogen act = activators of human kallikrein-7 zymogen | actives 0.9% (n = 370,000) | activation, % at 7 µM | purified proKLK7, EDANS-DABCYL substrate fluorescence; 100% is mature enzyme control, 0% vehicle;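 active means activation above the mean of all tested compounds plus 3 SD, computed per campaign excluding outliers beyond control limits, cut at about 13% in these data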
CendR NRP1 mod = NRP-1/CendR interaction modulation; O14786; FAM-RPARPAR peptide binding to NRP-1, fluorescence polarization; inhibition, % at 25 µM; AID 602438; actives 0.85% (n = 360,000);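 active means inhibition or corrected inhibition above about 18%, plus a signal ratio from 0.5 to 1.5, limit read from the data, passing the limit was not always enough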
ADAM17 inh = ADAM17 inhibition, QFRET primary screen | P78536 | recombinant ADAM17, EDANS/DABCYL FRET peptide cleavage | inhibition, % at 6.95 µM | actives 0.83% (n = 370,000);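 active means inhibition above the mean of compounds lying between control limits plus 3 SD, set per campaign, cut at about 8.5% in these data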
Target sequence (P78536 215-824 limits assumed): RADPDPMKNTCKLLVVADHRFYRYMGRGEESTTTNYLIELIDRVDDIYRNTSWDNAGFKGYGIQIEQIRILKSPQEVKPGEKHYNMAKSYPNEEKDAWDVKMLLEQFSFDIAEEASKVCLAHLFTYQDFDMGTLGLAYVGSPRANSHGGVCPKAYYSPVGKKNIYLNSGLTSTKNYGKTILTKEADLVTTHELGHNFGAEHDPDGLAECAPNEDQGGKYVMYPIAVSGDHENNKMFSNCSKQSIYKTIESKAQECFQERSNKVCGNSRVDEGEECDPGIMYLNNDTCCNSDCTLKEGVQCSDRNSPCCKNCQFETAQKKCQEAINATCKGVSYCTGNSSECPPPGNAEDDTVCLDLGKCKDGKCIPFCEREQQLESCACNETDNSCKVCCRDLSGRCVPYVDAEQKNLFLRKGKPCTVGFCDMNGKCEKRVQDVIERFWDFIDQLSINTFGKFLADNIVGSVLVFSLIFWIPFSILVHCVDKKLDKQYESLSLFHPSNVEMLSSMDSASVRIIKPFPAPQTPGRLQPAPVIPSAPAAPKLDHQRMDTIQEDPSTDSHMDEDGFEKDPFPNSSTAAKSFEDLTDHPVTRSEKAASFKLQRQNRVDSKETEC
ADAM10 inh = ADAM10 inhibition, QFRET primary screen; AID 720582; inhibition, % at 7 µM; actives 0.62% (n = 370,000); recombinant ADAM10, EDANS/DABCYL FRET peptide cleavage, 3 h;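 active means inhibition above a per-campaign cutoff equal to the mean of compounds falling between control-based bounds plus 3 SD, cut at about 20% in these data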
ADAM10 confirm = confirmation of inhibitors of human ADAM10. shares compounds with ADAM10 inh. AID 743208. inhibition, % at 6.95 µM. ADAM10 QFRET peptide cleavage, EDANS fluorescence. actives 1% (n = 2,100);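 active means inhibition above about 20% chosen separately for each screening run, limit read from the data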
ADAM17 ctr = inhibits human ADAM17 in ADAM10 exosite counter-screen; shares compounds with ADAM10 inh; ADAM17 QFRET peptide cleavage, EDANS fluorescence; inhibition, % at 6.95 µM; actives 0.5% (n = 2,100); AID 743214;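 active means mean triplicate inhibition above the solvent-only control wells' mean plus 3 SD, cut at about 12% in these data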
ADAM10 ctr = inhibits human ADAM10 in ADAM17 exosite counter-screen; shares compounds with ADAM17 inh; recombinant ADAM10, EDANS/DABCYL FRET peptide cleavage, 3 h; actives 47% (n = 2,900); inhibition, % at 6.95 µM;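 active means mean inhibition over the triplicate runs exceeds the activity threshold set in the earlier primary screen, cut at about 20% in these data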
ADAM17 confirm = confirmation of inhibitors of human ADAM17 | AID 743257 | shares compounds with ADAM17 inh | inhibition, % at 6.95 µM | actives 65% (n = 2,900) | recombinant ADAM17, EDANS/DABCYL QFRET peptide cleavage;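 active means mean inhibition across replicates above the hit cutoff set in the primary screen, cut at about 8.5% in these data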
Numbers stand for hits.

Cc1cc(N2CCCN(C)CC2)n2nc(C)nc2n1 was read as HGIII-sPLA2 inh inactive, KLK7 zymogen act inactive, ADAM17 inh inactive and ADAM10 inh inactive.
Cc1ccc(C(=O)Nc2ccccc2C(=O)NCc2ccco2)cc1S(=O)(=O)N1CCCCC1 was read as HGIII-sPLA2 inh inactive, KLK7 zymogen act inactive, CendR NRP1 mod inactive, ADAM17 inh 9.6, ADAM10 inh 25, ADAM10 confirm inactive, ADAM17 ctr inactive, ADAM10 ctr 35 and ADAM17 confirm 20.
`O=C(CCNC(=O)c1ccc([N+](=O)[O-])cc1)NCCC1=CCCCC1` gave HGIII-sPLA2 inh inactive, KLK7 zymogen act inactive, CendR NRP1 mod inactive, ADAM17 inh inactive and ADAM10 inh inactive.
COc1ccc(N/N=C(/C(N)=O)C2=NC(C)(C)Cc3ccccc32)cc1 was read as HGIII-sPLA2 inh inactive, KLK7 zymogen act inactive, CendR NRP1 mod inactive, ADAM17 inh 14, ADAM10 inh 28, ADAM10 confirm inactive, ADAM17 ctr inactive, ADAM10 ctr inactive and ADAM17 confirm inactive.
For Cc1cc(C)cc(-n2c(SC(C)C(=O)NCc3ccc4c(c3)OCO4)nc3ccccc3c2=O)c1 (centres undefined) the results were HGIII-sPLA2 inh inactive, KLK7 zymogen act inactive, CendR NRP1 mod inactive, ADAM17 inh 11, ADAM10 inh 23, ADAM10 confirm inactive, ADAM17 ctr inactive, ADAM10 ctr inactive and ADAM17 confirm 11.
CCCN(CC1CC1)c1c2c(nc3ncnn13)CCCC2 was read as HGIII-sPLA2 inh inactive, KLK7 zymogen act inactive, ADAM17 inh inactive and ADAM10 inh inactive.
O=C(CSc1nc2ccccc2c(=O)n1-c1ccc(F)c(Cl)c1)Nc1cccc(S(=O)(=O)N2CCOCC2)c1 was read as HGIII-sPLA2 inh inactive, KLK7 zymogen act inactive, CendR NRP1 mod inactive, ADAM17 inh 10, ADAM10 inh 20, ADAM10 confirm inactive, ADAM17 ctr inactive, ADAM10 ctr 30 and ADAM17 confirm 20.
For CCOC(=O)[C@@]12CCC3=C1N(CCC3)C(=O)[C@H](CC(=O)NCc1ccccc1)C2 the results were HGIII-sPLA2 inh inactive, KLK7 zymogen act inactive, ADAM17 inh inactive and ADAM10 inh inactive.
`Cc1cc(Cl)ccc1OC(C)C(=O)N1CCCN(C(=O)C(C)Oc2ccc(Cl)cc2C)CC1` (centres undefined) gave HGIII-sPLA2 inh inactive, KLK7 zymogen act inactive, CendR NRP1 mod inactive, ADAM17 inh 15, ADAM10 inh 26, ADAM10 confirm inactive, ADAM17 ctr inactive, ADAM10 ctr 29 and ADAM17 confirm 18.
N#Cc1c(Cl)nc(N/N=C/c2ccccc2)c(Cl)c1Cl was read as HGIII-sPLA2 inh inactive, KLK7 zymogen act inactive, CendR NRP1 mod inactive, ADAM17 inh 9.1, ADAM10 inh 23, ADAM10 confirm 31, ADAM17 ctr 15, ADAM10 ctr inactive and ADAM17 confirm inactive.
For CC(C)C[C@H](NC(=O)c1[nH]cnc1C(=O)N[C@@H](Cc1ccccc1)C(=O)OCc1ccccc1)C(=O)OC(C)(C)C the results were HGIII-sPLA2 inh inactive, KLK7 zymogen act inactive, CendR NRP1 mod inactive, ADAM17 inh inactive and ADAM10 inh inactive.
`CSc1ccc(Oc2cccc3c2S(=O)(=O)N(C2CC2)C[C@@H](COCc2ccccc2)O3)cc1C` gave HGIII-sPLA2 inh inactive, KLK7 zymogen act inactive, ADAM17 inh inactive and ADAM10 inh inactive.
COc1ccc(OC)c(NC(=O)COC(=O)Cc2ccc(-c3ccccc3)cc2)c1 was read as HGIII-sPLA2 inh inactive, KLK7 zymogen act inactive, CendR NRP1 mod inactive, ADAM17 inh 15, ADAM10 inh 28, ADAM10 confirm inactive, ADAM17 ctr inactive, ADAM10 ctr inactive and ADAM17 confirm 13.
For CC(C)NC(=O)c1cc(C2CCCCN2C(=O)c2ccc(C(C)C)cc2)on1 (centres undefined) the results were HGIII-sPLA2 inh inactive, KLK7 zymogen act inactive, CendR NRP1 mod inactive, ADAM17 inh inactive and ADAM10 inh inactive.
Screening CC(=NN1CCN(Cc2ccccc2Cl)CC1)c1ccc(O)cc1 returned HGIII-sPLA2 inh inactive, KLK7 zymogen act inactive, ADAM17 inh inactive and ADAM10 inh inactive.
Screening Cc1ccccc1NC(=O)c1nc[nH]c1C(=O)NCc1ccccc1 returned HGIII-sPLA2 inh inactive, KLK7 zymogen act inactive, CendR NRP1 mod inactive, ADAM17 inh inactive and ADAM10 inh inactive.
`O=C(NCc1ccc(F)c(F)c1)C1CCC(CNS(=O)(=O)c2cccc3cccnc23)CC1` (centres undefined) gave HGIII-sPLA2 inh inactive, KLK7 zymogen act inactive, ADAM17 inh inactive and ADAM10 inh inactive.
C[C@H](NC(=O)c1nc[nH]c1C(=O)N[C@@H](Cc1ccccc1)C(=O)OCc1ccccc1)C(=O)OC(C)(C)C was read as HGIII-sPLA2 inh inactive, KLK7 zymogen act inactive, CendR NRP1 mod inactive, ADAM17 inh 11, ADAM10 inh 24, ADAM10 confirm inactive, ADAM17 ctr inactive, ADAM10 ctr 26 and ADAM17 confirm 14.
Screening CCOC(=O)c1c(NC(=O)CN2C(=O)NC(C)(c3ccc(OC(F)F)cc3)C2=O)sc(C)c1C (centres undefined) returned HGIII-sPLA2 inh inactive, KLK7 zymogen act inactive, CendR NRP1 mod inactive, ADAM17 inh 11, ADAM10 inh 22, ADAM10 confirm inactive, ADAM17 ctr inactive, ADAM10 ctr 34 and ADAM17 confirm 20.
`O=C(Nc1ccc(Br)c(C(F)(F)F)c1)c1ccc(C(F)(F)F)cc1` gave HGIII-sPLA2 inh inactive, KLK7 zymogen act inactive, CendR NRP1 mod inactive, ADAM17 inh inactive and ADAM10 inh inactive.
`Cc1ccc(S(=O)(=O)N(C)C[C@H]2Oc3cc(Br)ccc3S(=O)(=O)N([C@H](C)CO)C[C@H]2C)cc1` gave HGIII-sPLA2 inh inactive, KLK7 zymogen act inactive, CendR NRP1 mod inactive, ADAM17 inh 17, ADAM10 inh 31, ADAM10 confirm inactive, ADAM17 ctr inactive, ADAM10 ctr inactive and ADAM17 confirm inactive.

Screening data: PubChem, several laboratories
